In the supplement of paper PMC6522484:
± gives the standard deviation of the averaged measurements.

Experiments:
DLD1 [1] = assay: cell viability (CellTiter-Glo) relative to plate median (fraction of plate median); higher = more viable cells; details: 10 µM, treatment time 24 h
Outline: (§1)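 Each value averages two independent replicates in which the well signal was normalised to the plate median (webcellHTS2, additive, without log transformation). The signal was firefly luciferase or CellTiterGlo luminescence, read on parallel plates with a Tecan F500. The cells were colorectal cancer lines with stable lentiviral TCF/Wnt firefly luciferase reporters in 384-well plates, dosed 24 h after seeding with kinase inhibitor library compounds at a final 10 µM for 24 h.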

HCT116 [2] = assay: as above; details: 10 µM; treatment time 24 h; reporter: TCF4/Wnt
Outline: as §1

SW480 [3] = assay: as above; details: 10 µM; treatment time 24 h; reporter: 7TFP
Outline: as §1

DLD1 [4] = assay: TCF/Wnt firefly luciferase reporter signal relative to plate median (fraction of plate median); higher = higher Wnt reporter signal; details: 10 µM, treatment time 24 h
Outline: as §1

HCT116 [5] = assay: as above; details: 10 µM; treatment time 24 h; reporter: TCF4/Wnt
Outline: as §1

SW480 [6] = assay: as above; details: 10 µM; treatment time 24 h; reporter: 7TFP
Outline: as §1

| SMILES | cell viability (DLD1 [1]; reporter: 7TFP) | cell viability (DLD1 [1]; reporter: TCF4/Wnt) | cell viability (HCT116 [2]) | cell viability (SW480 [3]) | TCF/Wnt firefly luciferase reporter signal (DLD1 [4]; reporter: 7TFP) | TCF/Wnt firefly luciferase reporter signal (DLD1 [4]; reporter: TCF4/Wnt) | TCF/Wnt firefly luciferase reporter signal (HCT116 [5]) | TCF/Wnt firefly luciferase reporter signal (SW480 [6]) |
| --- | --- | --- | --- | --- | --- | --- | --- | --- |
| CCC[C@H](NC(=O)/C(C#N)=C/c1cccc(Br)n1)c1ccccc1 | 0.421 ± 0.17 | 0.532 ± 0.038 | 0.13 ± 0.066 | 0.826 ± 0.11 | 0.0449 ± 0.0065 | 0.0661 ± 0.016 | 0.0353 ± 0.0076 | 0.037 ± 0.0048 |
| CCC(=O)N1CCN(c2ccc(-n3c(=O)ccc4cnc5ccc(-c6cnc7ccccc7c6)cc5c43)cc2C(F)(F)F)CC1 [Torin 1] | 0.914 ± 0.16 | 0.97 ± 0.013 | 0.827 ± 0.045 | 1.17 ± 0.11 | 0.252 ± 0.044 | 0.311 ± 0.049 | 0.44 ± 0.096 | 0.66 ± 0.14 |
| N#CC[C@H](C1CCCC1)n1cc(-c2ncnc3[nH]ccc23)cn1 | 1.115 ± 0.0071 | 1.13 ± 0.057 | 1.09 | 0.9755 ± 0.0021 | 1.05 ± 0.15 | 1.025 ± 0.0071 | 1.13 ± 0.042 | 1.09 ± 0.042 |
| COc1ncc(-c2ccc3nccc(-c4ccnnc4)c3c2)cc1NS(=O)(=O)c1ccc(F)cc1F | 0.84 ± 0.018 | 0.944 ± 0.073 | 0.295 ± 0.026 | 1.09 ± 0.042 | 0.255 ± 0.054 | 0.238 ± 0.067 | 0.132 ± 0.021 | 0.558 ± 0.0092 |
| O=C(c1ccc(/C=C/c2n[nH]c3ccccc23)cc1)N1CCNCC1 | 1.16 ± 0.021 | 1.14 ± 0.071 | 0.944 ± 0.093 | 1.09 ± 0.035 | 1.26 ± 0.6 | 1.46 ± 0.65 | 1.45 ± 0.45 | 1.53 ± 0.2 |
| CC(C)(C)c1cc(/C=C(\C#N)C(N)=S)cc(C(C)(C)C)c1O [Tyrphostin AG 879 (AG 879)] | 0.851 ± 0.1 | 0.911 ± 0.098 | 0.979 ± 0.1 | 0.844 ± 0.018 | 0.707 ± 0.12 | 1.04 ± 0.042 | 0.791 ± 0.12 | 0.878 ± 0.041 |
| O=c1cc(N2CCOCC2)oc2c(-c3cccc4c3sc3ccccc34)cccc12 | 1.01 ± 0.083 | 0.964 ± 0.052 | 1 ± 0.094 | 1.04 ± 0.014 | 1.19 ± 0.064 | 1.16 ± 0.17 | 1.73 ± 0.64 | 1.1 ± 0.042 |
| CN(c1ncccc1CNc1nc(Nc2ccc3c(c2)CC(=O)N3)ncc1C(F)(F)F)S(C)(=O)=O | 0.974 ± 0.19 | 1.06 ± 0.071 | 0.698 ± 0.21 | 1.19 ± 0.11 | 0.732 ± 0.28 | 1.66 ± 0.33 | 0.2 ± 0.037 | 0.9115 ± 0.0064 |
| C=CC(=O)Nc1cc2c(Nc3ccc(F)c(Cl)c3)ncnc2cc1OCCCN1CCOCC1 [CI-1033 (Canertinib)] | 0.868 ± 0.016 | 0.854 ± 0.068 | 0.968 ± 0.059 | 1.03 ± 0.035 | 0.353 ± 0.013 | 0.601 ± 0.096 | 1 ± 0.19 | 0.771 ± 0.32 |
| CC[C@@H]1C(=O)N(C)c2cnc(Nc3ccc(C(=O)N[C@H]4CC[C@H](N5CCN(CC6CC6)CC5)CC4)cc3OC)nc2N1C(C)C [BI6727 (Volasertib)] | 0.744 ± 0.32 | 0.894 ± 0.071 | 0.554 ± 0.18 | 0.995 ± 0.16 | 1.68 ± 0.18 | 1.98 ± 0.49 | 0.866 ± 0.0085 | 1.39 ± 0.27 |
| Cc1cn(-c2cc(NC(=O)c3ccc(C)c(Nc4nccc(-c5cccnc5)n4)c3)cc(C(F)(F)F)c2)cn1 [Nilotinib (AMN-107)] | 0.808 ± 0.028 | 0.935 ± 0.041 | 0.9715 ± 0.005 | 0.973 ± 0.053 | 0.873 ± 0.054 | 0.708 ± 0.12 | 0.894 ± 0.028 | 1.04 ± 0.028 |
| CO[C@@H](C(=O)N1Cc2[nH]nc(NC(=O)c3ccc(N4CCN(C)CC4)cc3)c2C1)c1ccccc1 | 1.09 ± 0.11 | 1.12 ± 0.071 | 0.823 ± 0.29 | 1.1 ± 0.042 | 1.23 ± 0.064 | 1.41 ± 0.014 | 0.388 ± 0.019 | 0.656 ± 0.083 |
| Cn1cc(-c2ccc3ncc(Cc4ccc5ncccc5c4)n3n2)cn1 | 1.045 ± 0.0071 | 1.06 ± 0.094 | 1.15 ± 0.028 | 0.911 ± 0.032 | 0.931 ± 0.021 | 0.769 ± 0.21 | 0.991 ± 0.61 | 0.587 ± 0.28 |
| CCn1cc(-c2ccnc3[nH]c(-c4cccc(CN(C)C)c4)cc23)c(-c2ccc(NC(=O)N(C)C)cc2)n1 | 0.994 ± 0.11 | 0.9965 ± 0.0021 | 0.913 ± 0.05 | 1.07 ± 0.099 | 1.01 ± 0.11 | 1.05 ± 0.081 | 1.71 ± 0.028 | 1.02 ± 0.16 |
| C[C@@H]1COC(Nc2ccc3ncnc(Nc4ccc(OCc5nccs5)c(Cl)c4)c3c2)=N1 | 0.932 ± 0.12 | 0.973 ± 0.028 | 1.055 ± 0.0071 | 0.988 ± 0.031 | 1.14 ± 0.18 | 1.51 ± 0.45 | 1.52 ± 0.042 | 1.22 ± 0.25 |
| Nc1ncnc2c1c(-c1cnc3[nH]ccc3c1)nn2C1CCCC1 | 0.8 ± 0.14 | 0.862 ± 0.063 | 0.489 ± 0.15 | 0.967 ± 0.15 | 0.322 ± 0.033 | 0.51 ± 0.084 | 0.21 ± 0.035 | 0.562 ± 0.064 |
| CC(C)(C)c1cnc(CSc2cnc(NC(=O)C3CCNCC3)s2)o1 | 1.09 ± 0.12 | 1.06 ± 0.23 | 0.786 ± 0.17 | 1.3 ± 0.099 | 0.462 ± 0.047 | 1.06 ± 0.92 | 0.228 ± 0.0071 | 0.84 ± 0.025 |
| O=C1NCCc2[nH]c(-c3ccncc3)cc21 | 1.03 ± 0.14 | 1.03 ± 0.054 | 0.665 ± 0.14 | 1.24 ± 0.11 | 0.612 ± 0.054 | 0.44 ± 0.11 | 0.222 ± 0.0085 | 0.829 ± 0.023 |
| C[C@@H](Oc1cc(-c2cnn(C3CCNCC3)c2)cnc1N)c1c(Cl)ccc(F)c1Cl | 0.882 ± 0.067 | 1.04 ± 0.042 | 0.674 ± 0.1 | 0.996 ± 0.048 | 0.833 ± 0.16 | 0.831 ± 0.077 | 0.978 ± 0.29 | 0.682 ± 0.15 |
| Nc1nccc(Oc2ccc(NC(=O)c3c[nH]cc(-c4ccc(F)cc4)c3=O)cc2F)c1Cl | 1.16 ± 0.22 | 1.01 ± 0.069 | 1.12 ± 0.2 | 0.886 ± 0.018 | 1.07 ± 0.17 | 0.826 ± 0.016 | 0.766 ± 0.32 | 0.549 ± 0.27 |
| CCn1c(-c2nonc2N)nc2c(C#CC(C)(C)O)ncc(OC[C@H]3CCCNC3)c21 | 0.909 ± 0.074 | 0.954 ± 0.065 | 0.805 ± 0.0057 | 1.04 ± 0.05 | 1.05 ± 0.55 | 1.22 ± 0.26 | 1.65 ± 0.41 | 1.39 ± 0.23 |
| COc1cc2c(Oc3ccc(NC(=O)C4(C(=O)Nc5ccc(F)cc5)CC4)cc3F)ccnc2cc1OCCCN1CCOCC1 | 0.845 ± 0.044 | 0.875 ± 0.042 | 0.845 ± 0.12 | 1.03 ± 0.13 | 0.794 ± 0.15 | 0.568 ± 0.054 | 1.2 ± 0.28 | 0.838 ± 0.4 |
